Inconclusive results are not listed. Activity calls are given as the source filed them. Calls come from the whole dose curve; as a rule, active = well fitted cell-killing curve with a large enough effect in the repeat runs; inconclusive = weak or mixed curves, or effect the other way; inactive = flat fitted curve, though single readings scatter.
Test: qHTS assay to identify small molecule agonists of the sonic hedgehog signaling (Shh) pathway - cell viability counter screen (AID 1259366); note: nearly all actives have a fitted effect of over 50% in size
Conditions: NIH/3T3 Gli1-Luc viability, CellTiter-Fluor, 24 h; series mostly up to 92.4 µM; viability change, negative = cytotoxic: at the top concentration
From the text: National Center for Advancing Translational Sciences [NCATS]
NIH Chemical Genomics Center [NCGC]
U.S. Environmental Protection Agency [EPA]
National Institutes of Environmental Health Sciences [NIEHS]
National Toxicology Program [NTP]
U.S. Food and Drug Administration [FDA]
The sonic hedgehog (Shh) pathway is essential for normal embryonic development. Dysregulation of the Shh pathway can cause severe developmental defects in organs. Therefore chemicals that interfere with the pathway are potential developmental toxicants. A cell line designated 3T3Gli1-Luc (DMB/OARSA/CFSAN/FDA, Laurel, MD), a NIH/3T3 derived clone containing stably integrated Gli1-Luc reporter is used to detect chemical interference of the Shh pathway, by changes in the expression of the firefly Luc gene under the control of the Gli1 transcriptional response element. This cell line was used to screen Tox21 libraries for identifying and prioritizing the potential developmental toxicants that interfere Shh pathway. The cytotoxicity of the compounds was tested in parallel by measuring the cell viability using CellTiter-Fluor assay system (Promega, Madison, WI) in the same wells.
Tox21 Assay Protocol Summary:
3T3 Gli1-Luc cells were dispensed at 2,000 per well in 5uL of culture medium into white solid bottom 1536-well plates (Greiner Bio-One, Monroe, NC) using a Multidrop Combi (Thermo Scientific, Waltham, MA) dispenser. The assay plates were incubated at 37 C and 5% CO2 for 4hr, and then 23nL of compounds dissolved in DMSO and positive control were transferred using a Pintool station (Wako, San Diego, CA). The assay plates were incubated at 37C and 5% CO2 for 24hr. For viability read, after 23hr of compound treatment, 1uL of CellTiter-Fluor reagent (Promega Corporation, Madison, WI) was added to each well of the assay plates using Flying Reagent Dispenser (FRD, Aurora Discovery, San Diego, CA) and incubated the assay plates at 37C for 1hr. The fluorescence signal was quantified using a ViewLux plate reader (Perkin Elmer, Shelton, CT).
% is set by controls: 0 for no effect and ±100 for the full control effect; potency is the fitted concentration of half-maximal effect.

| Structure (SMILES) | viability change, negative = cytotoxic | Potency |
| --- | --- | --- |
| [As]#[In] | 1.49% (inactive) |  |
| OCCBr | -1.49% (inactive) |  |
| CC(=O)C(Cl)Cl | 0.203% (inactive) |  |
| ClC(Cl)C(Cl)Cl | 0.935% (inactive) |  |
| CC(CCc1ccccc1)NC(C)C(O)c1ccc(O)cc1 (stereo not given) | -19.4% [at 42.5 µM] (inactive) |  |
| Oc1c(Cl)cccc1Cl | 0.911% (inactive) |  |
| CCC(=O)C(CCN(C)C)(c1ccccc1)c1ccccc1 | -14.1% [at 42.5 µM] (inactive) |  |
| C(CCOCC1CO1)COCC1CO1 (stereo not given) | 2.54% (inactive) |  |
| O=[N+]([O-])c1cccc2cccnc12 | 2.23% (inactive) |  |
| COC(=O)C(c1ccccc1)C1CCCCN1 (stereo not given) | 2.27% (inactive) |  |
| O=C(Cc1ccccc1)OCc1ccccc1 | 1.16% (inactive) |  |
| [O]=[Cd] | 1.21% (inactive) |  |
| c1cc[c]([Hg][c]2ccccc2)cc1 | -20.1% (inactive) |  |
| CCN(CC)CCOC(=O)C(C)(c1ccccc1)c1ccccc1 | -24.8% [at 42.5 µM] (inactive) |  |
| N#CCBr | -2.68% (inactive) |  |
| COC(=O)c1ccccc1S(=O)(=O)NC(=O)Nc1nc(C)cc(C)n1 | 4.23% (inactive) |  |
| CCC(Cl)[N+](=O)[O-] (stereo not given) | 2.57% (inactive) |  |
| CC1=NNC(=O)N(/N=C/c2cccnc2)C1 | 4.94% (inactive) |  |
| Cc1cnc[nH]1 | -1.85% (inactive) |  |
| CC1(C)CON(Cc2ccccc2Cl)C1=O | -2.75% (inactive) |  |

| Structure (SMILES) | viability change, negative = cytotoxic | Potency |
| --- | --- | --- |
| NC(=S)C(N)=S | 9.94% (inactive) |  |
| CCCCOC(=O)c1ccccc1N | -11.6% (inactive) |  |
| Cc1nc(N)nc(N)n1 | 0.133% (inactive) |  |
| CCC(C)(C)c1cc(-n2nc3ccccc3n2)c(O)c(C(C)(C)CC)c1 | 10.4% (inactive) |  |
| NC1=NC(=O)C(c2ccccc2)O1 (stereo not given) | 9.06% [at 42.5 µM] (inactive) |  |
| Cc1nnc2n1-c1sc(CCC(=O)N3CCOCC3)cc1C(c1ccccc1Cl)=NC2 | 1.46% [at 42.5 µM] (inactive) |  |
| COc1cc(C[C@@H](C)N)c(OC)cc1C | -22.4% (inactive) |  |
| CC1=C(C(=O)Nc2ccccc2)S(=O)(=O)CCO1 |  | 21.7 µM (active) |
| O=C1CN=C(c2ccccc2)c2cc([N+](=O)[O-])ccc2N1 | -4.21% [at 42.5 µM] (inactive) |  |
| CCOP(=S)(OCC)Oc1nc(Cl)n(C(C)C)n1 | -0.962% (inactive) |  |
| OC(Cn1cncn1)(c1ccc(F)cc1)c1ccccc1F (stereo not given) | -2.83% (inactive) |  |
| CC(C)(C)NCC(O)c1cc(Cl)c(N)c(Cl)c1 (stereo not given) |  | 11.9 µM (active) |
| C=C(C)CN(CC)c1c([N+](=O)[O-])cc(C(F)(F)F)cc1[N+](=O)[O-] | 12.3% (inactive) |  |
| O=[N+]([O-])c1ccc2c3c(cccc13)CC2 | -13.2% (inactive) |  |
| COC(=O)C(C)Oc1ccc(Oc2ccc(Cl)cc2Cl)cc1 (stereo not given) | 10.3% (inactive) |  |
| C[N+](=O)[O-] | -2.92% (inactive) |  |
| O=C(O)c1cccc(Cl)c1 | 1.53% (inactive) |  |
| CCCCOP(=O)(O)OCCCC | 4.16% (inactive) |  |
| CN1CCC(N(Cc2ccccc2)c2ccccc2)CC1 | -1.05% [at 42.5 µM] (inactive) |  |
| O=[N+]([O-])c1cc(Cl)c(Cl)c(Cl)c1 | 3.09% (inactive) |  |
